Rows were chosen to be rich in hits. Some 2.9% of all compounds tested hit in one or more screens of this group.
S2 tox – reduces viability in counter-screen for ATXN expression inhibitors; S2 cells (HEK-293 line with an ATXN2-luciferase reporter) viability, CellTiter-Fluor protease fluorescence, 24 h; Potency, µM (titrated, usually from 56.7 µM), hits mostly cytotoxic; 400,000 compounds, 0.49% hits; AID 651635; also: nearly all actives have a fitted effect of over 40% in size
Nrf2 activator – activators of Nrf2 (ARE) signaling; AREc32 ARE-luciferase reporter (MCF7-derived line), luminescence, 24 h; Potency, µM (highest dose often 46.1 µM), for the others: top-dose activation, most hits filed as activators; 410,000 compounds, 0.31% hits; also: % of control where 0% means no effect; nearly all actives have a fitted effect of over 65% in size
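AREc32 cells carrying an ARE-driven firefly luciferase reporter were seeded at 1000 cells/well in OPTI-MEM with 5% FBS, then exposed to compound for 24 hr at 37 deg C. Luminescence was read with Steady-Glo after 30 min at RT.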
ATXN2 expr inh – ATXN2 expression inhibition | HEK-293 ATXN2-luciferase reporter, luminescence, 24 h | Potency, µM (doses to about 57 µM), inactives show at the top dose activity change, negative = inhibition, usual class: inhibitors | 360,000 compounds, 0.72% hits; also: % is scaled to controls: 0 for no effect and ±100 for the full control effect; nearly all actives have a fitted effect of over 55% in size
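qHTS (up to 57 uM final) was run with 24 h compound exposure of reporter cells at 37 °C. Each well was multiplexed: SteadyGlo luminescence measured ATXN2-luciferase expression after a fluorogenic Gly-Phe-AFC viability readout (25 uM final).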
Nrf2 inh – blocks Nrf2 signaling. 360,000 compounds, 2.1% hits. Potency, µM (top dose mostly 46 µM), for inactives: top-dose activity change, negative = inhibition, hits mostly inhibitors. A549 ARE-Fluc reporter, luciferase luminescence, 18-24 h; also: % is scaled to controls: 0 for no effect and ±100 for the full control effect; nearly all actives have a fitted effect of over 60% in size
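Quantitative HTS in A549 cells stably bearing an antioxidant response element-firefly luciferase construct. Inhibition of Nrf2-driven transcription was scored by luminescence after 18-24 h of compound exposure at 37 °C.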
A549 tox-1 – A549 cytotoxicity, counter-screen for Nrf2 inhibitors; A549 ARE-Fluc cells, CellTiter-Fluor viability, 18-24 h; Potency, µM (highest dose often 46 µM), inactives show at the top dose activity change, negative = cytotoxicity, usual class: inhibitors; 390,000 compounds, 0.16% hits; also: % is scaled to controls: 0 for no effect and ±100 for the full control effect
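A549 ARE-Fluc cells in 5% FBS OPTI-MEM, 5000 cells/well, rested 2 h then exposed to compounds in concentration-response for 18-24 h at 37 °C. Viability by CellTiter-Fluor fluorescence (Ex 405/Em 525) after 30 min; luciferase luminescence (BugLite, 15 min, RT) read afterwards.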
FLuc counter 3 – blocks purified firefly luciferase in Nrf2 counterscreen | shares compounds with Nrf2 inh | purified firefly luciferase, luminescence inhibition | Potency, µM (highest dose often 57.5 µM), for inactives: at the highest dose activity change, negative = inhibition, most hits filed as inhibitors | 1,400 compounds, 4% hits | AID 720522; also: % is scaled to controls: 0 for no effect and ±100 for the full control effect; nearly all actives have a fitted effect of over 65% in size
Target sequence (P08659 whole entry, looked up): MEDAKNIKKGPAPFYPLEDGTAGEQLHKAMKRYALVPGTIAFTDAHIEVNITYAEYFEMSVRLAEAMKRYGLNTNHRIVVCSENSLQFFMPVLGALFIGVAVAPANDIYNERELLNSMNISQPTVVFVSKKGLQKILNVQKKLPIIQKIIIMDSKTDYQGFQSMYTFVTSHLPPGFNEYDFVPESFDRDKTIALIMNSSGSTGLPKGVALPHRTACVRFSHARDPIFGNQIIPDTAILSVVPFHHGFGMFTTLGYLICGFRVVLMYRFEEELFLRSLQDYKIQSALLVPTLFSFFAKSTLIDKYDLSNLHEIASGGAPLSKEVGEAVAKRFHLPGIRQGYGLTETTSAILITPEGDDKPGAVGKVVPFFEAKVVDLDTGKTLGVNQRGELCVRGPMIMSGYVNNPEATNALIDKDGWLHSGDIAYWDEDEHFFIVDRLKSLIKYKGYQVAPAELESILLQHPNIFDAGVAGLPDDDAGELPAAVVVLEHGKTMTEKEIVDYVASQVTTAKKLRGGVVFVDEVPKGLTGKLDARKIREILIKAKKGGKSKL
A549 tox-2 – A549 cytotoxicity, Nrf2 inhibitor counterscreen; Potency, µM (top dose mostly 46.1 µM), for inactives: top-dose activity change, negative = cytotoxicity, hits mostly inhibitors; A549 ARE-Fluc cells, cytotoxicity counterscreen; shares compounds with Nrf2 inh; 1,400 compounds, 2% hits; AID 720523;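 also: cells exposed to compounds for 18 to 24 hours; % is scaled to controls: 0 for no effect and ±100 for the full control effect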
ARE-Fluc inh – Nrf2 inhibition confirmed, A549 ARE-luciferase; shares compounds with Nrf2 inh; A549 ARE-firefly luciferase reporter, luminescence; Potency, µM (titrated, usually from 46.1 µM), for the others: top-dose activity change, negative = inhibition, actives largely listed as inhibitors; 1,400 compounds, 74% hits; also: % is scaled to controls: 0 for no effect and ±100 for the full control effect; nearly all actives have a fitted effect of over 65% in size
Numbers without * were called inactive; i = inactive; ? = inconclusive; . = not tested or not shown; [ ] = remark or other dose. Calls follow the shape of the dose curve; as a rule, active = well fitted curve in the direction sought with a large enough effect; inconclusive = small, poorly fitted or top-dose-only effect, or another doubt; inactive = no such curve, though single readings can be large; an effect the other way counts as inactive or inconclusive. Potency is read from the fitted curve at half-maximal effect.

SMILES	S2 tox	Nrf2 activator	ATXN2 expr inh	Nrf2 inh	A549 tox-1	FLuc counter 3	A549 tox-2	ARE-Fluc inh
CC1Oc2cc3c(-c4c(O)cc(O)c5c(O)c6c(cc45)OC(C)C(C)C6=O)c(O)cc(O)c3c(O)c2C(=O)C1C (configuration not stated)	?	0.1%	11.2µM*	4.61µM*	?	0.6%	-17.5%	9.2µM*
Nc1ccc(Cl)cc1C(=O)c1ccccc1Cl	i	-0.7%	?	15.9%	7.9%	.	.	.
C#C[C@@]1(O)CCC2C3CCC4=C/C(=N/OCC(=O)NC(C(=O)O)C(C)O)CC[C@]4(C)C3CC[C@@]21C (some centres not stated)	i	-0.1%	-13.2%	-7.4%	0.1%	.	.	.
CC1OC(O[C@H]2C[C@@H](O)[C@]3(CO)[C@H]4[C@H](O)C[C@]5(C)[C@@H](C6=CC(=O)OC6)CC[C@]5(O)[C@@H]4CC[C@]3(O)C2)C(O)C(O)C1O (some centres not stated)	.	.	.	.	.	3.7%	?	0.0366µM*
Cc1ccc(NC(=O)c2snnc2C)cc1Cl	i	5.3%	18.2%	?	-10.5%	.	.	.
O=C1c2cccc3cccc(c23)C(=O)N1/N=C/c1c(O)n(-c2ccccc2)c(=O)[nH]c1=O	i	4.5%	6.1%	4.4%	3.0%	.	.	.
COC1C(O)C(C)OC(OC2CCC3(C)C(CCC4C3C(O)CC3(C)C(C5=CC(=O)OC5)CCC43O)C2)C1O (configuration not stated)	?	-1.9%	0.398µM*	0.146µM*	?	1.2%	?	0.116µM*
CC1=CC2OC3CC4OC(=O)C=CC=CC(C(C)O)OCC(O)C5(C)OC5C(=O)OCC2(CC1O)C4(C)C31CO1 (configuration not stated)	?	-2.0%	0.112µM*	0.411µM*	.	-1.6%	.	0.259µM*
COc1ccc2c(c1OC)CN1CCc3cc4c(cc3[C@H]1C2)OCO4	?	4.8%	-2.1%	-18.9%	-1.4%	.	.	.
Nc1c(C(=O)Nc2ccc(OC(F)(F)F)cc2)sc2nc3c(cc12)N1CCC3CC1	.	0.6%	.	6.51µM*	-13.2%	-1.9%	-15.2%	.
CNC(=O)Nc1ccc(C(=O)N/N=C\C23CC[C@@H](O)CC2(O)CC[C@@H]2[C@@H]3CCC3(C)C(C4=CC(=O)OC4)CCC23O)cc1 (some centres not stated)	i	-1.0%	?	?	-16.2%	.	.	.
C[C@@H]1O[C@@H](O[C@H]2C[C@@H](O)[C@]3(CO)[C@@H]4C(CC[C@]3(O)C2)[C@@]2(O)CC[C@H](C3COC(=O)C3)[C@@]2(C)C[C@H]4O)[C@H](O)[C@H](O)[C@H]1O (some centres not stated)	?	-2.0%	1.58µM*	0.206µM*	?	0.3%	?	1.16µM*
C#CC1(O)CCC2C3CCC4=C/C(=N/OCC(=O)NCC(=O)NC(C(=O)O)C(C)C)CC[C@]4(C)C3CC[C@@]21C (some centres not stated)	i	1.8%	6.9%	2.06µM*	2.8%	1.0%	-5.7%	6.51µM*
C[C@H]1CCC[C@H](O)CCCCCc2cc(O)cc(O)c2C(=O)O1	i	-0.2%	?	1.8%	-1.3%	.	.	.
COc1cc(C)c(CN2CCN(c3ccccc3)CC2)cc1C	i	-0.4%	-13.9%	1.8%	11.8%	.	.	.
CCOc1cc(CNCCc2c[nH]c3ccccc23)cc(Cl)c1OC	?	-0.5%	?	?	?	.	.	.
CC(C)NS(=O)(=O)c1ccc(OCC(=O)N2CCN(Cc3ccc4c(c3)OCO4)CC2)c(Cl)c1	i	2.5%	-24.4%	?	-16.3%	.	.	.
Clc1ccc(N2CC2c2ccncc2)cc1 (configuration not stated)	i	0.6%	-29.3%	5.1%	-0.9%	.	.	.
COc1ccc(CCNC(=O)COC(=O)Cc2ccccc2)cc1	i	3.1%	-0.9%	-7.8%	2.7%	.	.	.
CCCCCn1c(=O)c(C(=O)Nc2cnccn2)c(O)c2ccccc21	i	3.4%	-27.3%[11.3 µM]	4.61µM*	?	1.1%	?	5.8µM*
CC[C@@H](C)[C@H](C(CC(=O)N1CCCC1[C@@H](OC)[C@H](C)C(=O)N[C@H](Cc1ccccc1)c1nccs1)OC)N(C)C(=O)[C@H](NC(=O)[C@@H](C(C)C)N(C)C)C(C)C (some centres not stated)	?	0.6%	8.8%	?	?	.	.	.
CCCCCCCn1c(=O)c(C(=O)Nc2cnccn2)c(O)c2ccccc21	i	7.5%	?	4.11µM*	?	1.4%	?	.
CCCCCn1c(=O)c(C(=O)Nc2cc(C)ccn2)c(O)c2ccccc21	?	0.0%	2.6%	2.7%	-0.7%	.	.	.
C[n+]1c2cc(N)ccc2cc2ccc(N)cc21	.	-2.2%	3.16µM*	1.46µM*	?	-12.6%	86.2%	1.64µM*
CC1CCOC(=O)C=CC=CC(=O)OC2CC3OC4C5OC5(C)C(O)CC4(COC(=O)C1O)C2(C)C31CO1 (configuration not stated)	0.267µM*	-1.7%	0.267µM*	0.517µM*	.	4.0%	.	0.366µM*
Cc1ccc(Cn2nc(C)c(NC(=O)c3cc(-c4ccc(F)cc4)on3)c2C)cc1	?	-0.2%	?	-29.7%	-15.0%	.	.	.
Cc1cc([N+](=O)[O-])c2ccccc2[n+]1[O-]	.	-2.3%	.	4.11µM*	?	-21.4%	-7.9%	6.51µM*
COc1cc2cc(C(=O)N3CC(COS(C)(=O)=O)c4ccc(O)cc43)[nH]c2c(OC)c1OC (configuration not stated)	0.336µM*	-2.3%	0.299µM*	0.058µM*	?	-18.9%	?	?
Cc1cc(S(=O)(=O)NC(C)C)ccc1OCC(=O)N1CCN(Cc2ccc3c(c2)OCO3)CC1	i	3.3%	-21.5%	9.2µM*	-28.6%	-1.9%	-3.4%	-23.6%
CCN1CC=C(c2c[nH]c3ccccc23)CC1	?	0.5%	-9.9%	1.3µM*	?	-28.5%	?	0.0326µM*

Compound activity deposited in PubChem by National Center for Advancing Translational Sciences (NCATS).
